The whole screen tested about 67,000 compounds, of which about 300 (0.45%) showed an effect of 50% or more. The sample as a whole holds a higher share of strong results than the screen did.

Among the data in ChEMBL document CHEMBL3988442, “University of Dundee, Small-Polar-MMV Screening Library” (2021) are Percent Effect values, retold here.

Polyketide synthase Pks13 (Mycobacterium tuberculosis (strain ATCC 25618 / H37Rv)), sequence (I6X8D2 whole entry): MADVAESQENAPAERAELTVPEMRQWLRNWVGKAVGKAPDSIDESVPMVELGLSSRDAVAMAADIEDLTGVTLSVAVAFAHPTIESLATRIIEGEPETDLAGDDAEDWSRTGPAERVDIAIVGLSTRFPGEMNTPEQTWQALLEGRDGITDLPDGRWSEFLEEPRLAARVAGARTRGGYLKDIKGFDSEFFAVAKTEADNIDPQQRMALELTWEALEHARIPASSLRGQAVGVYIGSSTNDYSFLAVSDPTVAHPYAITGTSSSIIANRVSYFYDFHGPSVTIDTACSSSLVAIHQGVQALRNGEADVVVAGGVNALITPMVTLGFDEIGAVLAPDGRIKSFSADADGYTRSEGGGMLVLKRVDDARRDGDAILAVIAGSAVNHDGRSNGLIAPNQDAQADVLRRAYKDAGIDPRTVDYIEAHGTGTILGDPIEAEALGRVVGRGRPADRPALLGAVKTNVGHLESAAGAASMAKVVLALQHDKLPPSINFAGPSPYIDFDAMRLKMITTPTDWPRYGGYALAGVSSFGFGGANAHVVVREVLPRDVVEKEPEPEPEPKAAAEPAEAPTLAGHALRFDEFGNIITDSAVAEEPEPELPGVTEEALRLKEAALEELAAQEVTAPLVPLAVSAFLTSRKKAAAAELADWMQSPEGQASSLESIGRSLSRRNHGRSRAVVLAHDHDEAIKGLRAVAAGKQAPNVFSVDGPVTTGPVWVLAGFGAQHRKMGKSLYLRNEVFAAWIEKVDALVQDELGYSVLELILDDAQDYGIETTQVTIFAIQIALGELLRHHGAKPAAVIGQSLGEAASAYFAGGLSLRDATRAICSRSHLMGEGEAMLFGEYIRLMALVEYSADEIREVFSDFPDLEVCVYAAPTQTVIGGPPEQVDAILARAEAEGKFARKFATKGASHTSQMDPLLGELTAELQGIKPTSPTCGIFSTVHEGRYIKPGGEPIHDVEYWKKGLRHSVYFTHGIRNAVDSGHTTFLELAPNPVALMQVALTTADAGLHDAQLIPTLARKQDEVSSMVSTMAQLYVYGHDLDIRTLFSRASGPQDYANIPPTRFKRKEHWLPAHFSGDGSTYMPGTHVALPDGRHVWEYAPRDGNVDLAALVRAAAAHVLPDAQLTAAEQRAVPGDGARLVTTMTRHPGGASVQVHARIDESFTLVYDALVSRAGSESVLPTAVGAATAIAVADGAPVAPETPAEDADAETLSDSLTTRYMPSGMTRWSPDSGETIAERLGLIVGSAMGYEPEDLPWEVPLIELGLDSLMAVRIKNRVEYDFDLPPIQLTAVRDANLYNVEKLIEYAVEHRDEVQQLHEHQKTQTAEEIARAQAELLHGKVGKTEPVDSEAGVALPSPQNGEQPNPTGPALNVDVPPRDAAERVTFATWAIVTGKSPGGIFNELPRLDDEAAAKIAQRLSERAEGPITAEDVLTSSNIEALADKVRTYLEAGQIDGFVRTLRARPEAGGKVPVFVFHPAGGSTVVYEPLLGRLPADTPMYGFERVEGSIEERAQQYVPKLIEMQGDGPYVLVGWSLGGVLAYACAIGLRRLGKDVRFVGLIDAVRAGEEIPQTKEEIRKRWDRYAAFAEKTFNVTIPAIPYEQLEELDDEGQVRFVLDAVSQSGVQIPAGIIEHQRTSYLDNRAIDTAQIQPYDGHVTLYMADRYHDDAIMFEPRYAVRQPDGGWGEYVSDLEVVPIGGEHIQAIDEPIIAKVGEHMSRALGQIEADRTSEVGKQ

This assay concerns the target Polyketide synthase Pks13 (Mycobacterium tuberculosis (strain ATCC 25618 / H37Rv)) (UniProt I6X8D2). In words: Mycobacterium tuberculosis Polyketide synthase 13 Thioesterase (PKS13). Type of assay: functional. Also noted: scale not given: in the data most compounds retested in dose-response had high values. The note with it: 30 µM.
As for `COc1ccc2c(c1)c(-c1nc(C)ncc1CN)cn2C`, the Percent Effect is -1.61%.

As for `Cc1nc[nH]c1CN1CCN(C(=O)c2cccs2)[C@H]2CS(=O)(=O)C[C@H]21`, the Percent Effect was -7.55%.

Turning to `O=C([C@H]1COC[C@H]2CN(C3CCCC3)C[C@H]21)N1CCCCO1`, the Percent Effect was -0.965%.

Take `CN1CCCC[C@@H]2[C@H]1[C@@H](c1ccccc1)CCN2S(=O)(=O)N1CCCC1`: the Percent Effect was -11%.

Turning to `COCCN1C[C@H]2[C@@H](C1)N(C(=O)COc1ccccc1)CC[C@H]2OC`, the Percent Effect is -22.6%.

On to `O=C(c1cn2ccsc2n1)N1CCN(CC2CC2)[C@@H]2CS(=O)(=O)C[C@@H]21`, for which the Percent Effect was determined as -4.84%.

Consider `c1ccc2oc(CCCN3CCCCC3Cn3cncn3)nc2c1` (stereo unspecified), for which the Percent Effect was 58.4%.

In the case of `Cc1nn(C)cc1-c1cc(C(F)F)n2nc(CCC(=O)O)nc2n1`, the Percent Effect was 16.4%.

Turning to `O=C(c1ccco1)N1C[C@@H]2CCN(c3cccnc3)C[C@@H]2C1`, the Percent Effect was 18.9%.

As for `CN(C)c1ccc(C(=O)N2CCN(CC(C)(C)O)CC2)nn1`, the Percent Effect was found to be -26.8%.

`CCS(=O)(=O)N1C[C@H]2CC[C@](O)(c3ccc(C)cc3)[C@H]2C1`: the Percent Effect was found to be 8.05%.

In the case of `O=C(COC1CCCC1)N1C[C@@H]2COC[C@]2(COc2cccnc2)C1`, the Percent Effect is -18%.

For the compound `Cc1oc(C(C)C)cc1C(=O)N1C[C@H]2CC[C@@H]1CN(C(=O)N(C)C)C2`, the Percent Effect was found to be -5.27%.

On to `Cc1nc(-c2ccc(Cl)s2)sc1C(=O)NCCCC(N)=O`, for which the Percent Effect is 54.9%.

Regarding `c1cc(CN2CC[C@H]3CO[C@H](CN4CCOCC4)[C@H]3C2)cs1`, the Percent Effect amounted to -3.35%.

For the compound `O=C1[C@@H]2CCN(CC3CCOCC3)C[C@@H]2OCCN1c1ccccc1`, the Percent Effect is -30.7%.

In the case of `CN1CCS(=O)(=O)[C@@H]2CCN(C(=O)CC(C)(C)C)CC[C@@H]21`, the Percent Effect was -26%.

Take `N#Cc1cccnc1N1CCCC(CO)(Cc2ccc(F)cc2)C1` (stereo unspecified): the Percent Effect was -5.66%.

As for `CSCC[C@@H]1CN2CCC[C@H]2CN1Cc1coc2ccc(Cl)cc2c1=O`, the Percent Effect is -2.59%.

On to `CN(C)C[C@@H]1CCC[C@@H]2CN(c3cccnc3)C[C@@H]21`, for which the Percent Effect is -20.9%.

`CNC(=O)CN1CCO[C@H]2CN(C(=O)C3CC3)C[C@H]21`: the Percent Effect is -29%.

With `Cc1ccc(CN2C[C@@H]3[C@@H](C(=O)NCC(C)C)CCS(=O)(=O)[C@@H]3C2)cc1`, the Percent Effect was -36.5%.

Take `Cn1cc(NC(=O)c2cc[nH]n2)cc(Cl)c1=O`: the Percent Effect came to 70.5%.

Regarding `O=C(C1CC1)N1CC[C@H]2C(=O)N(c3ccsc3)CCO[C@H]2C1`, the Percent Effect stood at -24.6%.

As to `COCCNc1nc2c(c(NCCc3cccs3)n1)CCNCC2`, the Percent Effect came to -17.6%.

On to `Cc1cscc1C(=O)Nc1cc(CSCCO)ccn1`, for which the Percent Effect is 11.8%.

For the compound `COc1cccc(CN2CCC3(CC2)CCN(c2ncc(C)cn2)C3)c1`, the Percent Effect is -24.2%.

As to `CC1CCc2nc(O)c(C(=O)NCCN(C)C)cc2C1` (stereo unspecified), the Percent Effect is -47.6%.

With `COc1ccc2nc(C3CC3)cc(C(=O)NCC(=O)N(C)C)c2c1`, the Percent Effect was -13.4%.

For `CC(=O)c1ccc(N2CCCC(CO)(CCOc3ccccc3)C2)nc1` (stereo unspecified), the Percent Effect was 15.6%.

Consider `NC(=O)c1cc(C2CC2)nc2ccc(F)cc12`, for which the Percent Effect amounted to 87.8%.

`Cc1cnc(N2CC[C@@H]3O[C@@H](COCC(=O)N(C)C)CC[C@@H]32)nc1`: the Percent Effect turned out to be -4.2%.

As for `CC1(C)Cc2ccccc2-c2nc(NCCCO)[nH]c(=O)c21`, the Percent Effect is 62.7%.

Turning to `COC(=O)c1cc(NC2CCN(CC(F)(F)F)C2=O)ccc1C` (stereo unspecified), the Percent Effect was 9.8%.

In the case of `Cc1cc(C)n(-c2nc(C(=O)NCCN3CCC(C)CC3)cs2)n1`, the Percent Effect stood at 51.2%.

As to `O=C(CC[C@@H]1CCCN2CCCC[C@H]12)NCCc1nc(O)cc(O)n1`, the Percent Effect is -3.34%.

Regarding `Cc1noc(C)c1CN1CC[C@H]2C[C@@H](c3ccncn3)O[C@@H]2C1`, the Percent Effect was found to be -34.7%.

With `CCOCCC(=O)N1CCc2cccc(S(=O)(=O)N3CCOCC3)c2C1`, the Percent Effect was 59.9%.

`CN1C(=O)C[C@@H]2[C@@H]1CCN2S(=O)(=O)Cc1ccccc1`: the Percent Effect was -11.3%.

Consider `Cc1cc(NCc2cccc(C#N)c2)ccc1C(N)=O`, for which the Percent Effect was -10.5%.

As to `CS(=O)(=O)NCc1cc(-c2cc(F)cc(F)c2)nc(N2CC[C@H](O)C2)n1`, the Percent Effect came out at 147%.

As for `COCCc1noc(-c2cn(Cc3ccccc3C)nn2)n1`, the Percent Effect was -13.8%.

Turning to `Cc1occc1C(=O)N1C[C@@H]2CCCO[C@@H]2[C@H](NC(=O)CC2CC2)C1`, the Percent Effect worked out at -0.923%.

Consider `CSCC(=O)N1C[C@H]2CC[C@@H]1CN(C1Cc3ccccc3C1)C2`, for which the Percent Effect is -8.9%.

On to `Cc1ccc(N2CC[C@H]3O[C@H](C(=O)NCc4ccco4)CC[C@H]32)nn1`, for which the Percent Effect is -3.57%.

Turning to `Cc1cc(C)c2cc(CNCc3cccnc3)c3nn(C)c(=O)n3c2c1`, the Percent Effect turned out to be 112%.

As to `CCOCC1CCCN(C(=O)NCc2ccc(-c3ccn[nH]3)cc2)C1` (stereo unspecified), the Percent Effect worked out at 56.4%.

As for `O=C(NCc1ccccn1)[C@H]1COC[C@H]2CN(C3CCCC3)C[C@H]21`, the Percent Effect worked out at -25.1%.

Consider `O=C1CO[C@H]2CN(C3CCOCC3)C[C@H]2N1Cc1ccc(F)cc1`, for which the Percent Effect was determined as 18.6%.

Regarding `Cn1c(NCCC(=O)N2CCCC2)c(C#N)c(=O)n(C)c1=O`, the Percent Effect stood at 1.71%.

On to `NC(=O)C1CCN(c2nc3nccc(-c4ccccc4)c3c(=O)[nH]2)CC1`, for which the Percent Effect was -5.28%.

On to `N#Cc1cccnc1N1CCCC(CO)(CCOc2ccccc2)C1` (stereo unspecified), for which the Percent Effect was -13.7%.

Regarding `CC(Nc1cnn(C)c(=O)c1Cl)c1ccc(F)c(F)c1` (stereo unspecified), the Percent Effect came out at 78.5%.

Consider `Cc1noc(C)c1CN1C(=O)[C@H]2CC[C@@H]1CN(Cc1cccnc1N)C2`, for which the Percent Effect was -20%.

Turning to `COc1ccc(C(=O)NC2CCN(c3ncccn3)CC2)cc1F`, the Percent Effect is -18.2%.

As to `Cc1nc2c(Nc3ccc(C#N)cc3)nc(N)nc2n1C`, the Percent Effect was 18.1%.

Take `Cn1cc(CN2C[C@H]3CCC[C@@H](CNc4nccn4C)[C@H]3C2)cn1`: the Percent Effect is -23.6%.

Consider `O=C1CO[C@H]2CN(Cc3cccnc3)C[C@H]2N1`, for which the Percent Effect was 0.623%.

Take `CC(C(=O)NCCOc1ccc2c(c1)OCO2)n1cncn1` (stereo unspecified): the Percent Effect is -36.9%.

Turning to `O=C(O)C1c2nc[nH]c2CCN1Cc1ccc(-c2ccccc2)s1` (stereo unspecified), the Percent Effect is -9.34%.

As to `CSCc1ccc(N2CCC(C(O)CC(C)C)CC2)nc1` (stereo unspecified), the Percent Effect was 6.3%.

On to `c1ccc2c(c1)CCN(c1ncnc3sc4c(c13)CCNC4)C2`, for which the Percent Effect was -23.8%.

As for `COc1ncccc1NC(=O)NC(C)c1nncn1C` (stereo unspecified), the Percent Effect is -5.35%.

Turning to `CC1=N[C@@]2(CC[C@@H]3CN(S(C)(=O)=O)C[C@@H]32)C(=O)N1CC(C)C`, the Percent Effect came out at 75.9%.

In the case of `Cc1ccc(N2CC[C@H]3C[C@H](C(=O)NCc4ccco4)O[C@@H]3C2)cc1`, the Percent Effect came to -20.4%.

On to `O=C(c1ccc(-n2ccnc2)cc1)N1CCN(c2cnccn2)CC1`, for which the Percent Effect was determined as 64.5%.

For the compound `COCCN1C(=O)[C@]2(CC[C@@H]3CN(C(=O)NCC(C)C)C[C@@H]32)N=C1C`, the Percent Effect was -6.17%.

For the compound `Cc1ccc(CC(=O)N2CC[C@@H]3NC(=O)CC[C@@H]32)cc1`, the Percent Effect was -1.54%.

In the case of `Fc1ccccc1Cc1noc(CN2CC[C@@H]3CCCC[C@H]3C2)n1`, the Percent Effect came to -29.1%.

With `O=S(=O)(NCC1CCN(c2cnccn2)CC1)c1cccs1`, the Percent Effect is 45.5%.

On to `O=C1CC(c2ccc(F)c(F)c2)c2snc(C(=O)O)c2N1` (stereo unspecified), for which the Percent Effect stood at 68.8%.
